Over roughly 33,000 sequences, “E-score (-0.5 to 0.5)” has its median near -0.054; the highest 2% begin near 0.39. This excerpt belongs to a sample that is enriched for the highest values.
target: Ylr278c (UniProt Q05854); assay: PBM E-score (8-mer binding enrichment) (E-score (-0.5 to 0.5)); higher = stronger / more preferred TF binding; conditions: protein concentration: 200 nM; construct: GST-DNA-binding domain
Method: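 Universal 'all 10-mer' protein binding microarrays (Agilent AMADID 015681) probed with GST-tagged S. cerevisiae TFs (full-length or DBD) made by in vitro transcription/translation (PURExpress), about 100-200 nM. Bound TF was detected with fluorescent anti-GST. Each ungapped 8-mer (which stands for itself and its reverse complement) is scored by the PBM enrichment score (E-score), a modified Wilcoxon-Mann-Whitney statistic from -0.5 to +0.5, computed with the Universal PBM Analysis Suite. Scale: above 0.35 generally sequence-specific binding.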

UniProt Q05854, sequence (Q05854 whole entry, the tested form may be a part): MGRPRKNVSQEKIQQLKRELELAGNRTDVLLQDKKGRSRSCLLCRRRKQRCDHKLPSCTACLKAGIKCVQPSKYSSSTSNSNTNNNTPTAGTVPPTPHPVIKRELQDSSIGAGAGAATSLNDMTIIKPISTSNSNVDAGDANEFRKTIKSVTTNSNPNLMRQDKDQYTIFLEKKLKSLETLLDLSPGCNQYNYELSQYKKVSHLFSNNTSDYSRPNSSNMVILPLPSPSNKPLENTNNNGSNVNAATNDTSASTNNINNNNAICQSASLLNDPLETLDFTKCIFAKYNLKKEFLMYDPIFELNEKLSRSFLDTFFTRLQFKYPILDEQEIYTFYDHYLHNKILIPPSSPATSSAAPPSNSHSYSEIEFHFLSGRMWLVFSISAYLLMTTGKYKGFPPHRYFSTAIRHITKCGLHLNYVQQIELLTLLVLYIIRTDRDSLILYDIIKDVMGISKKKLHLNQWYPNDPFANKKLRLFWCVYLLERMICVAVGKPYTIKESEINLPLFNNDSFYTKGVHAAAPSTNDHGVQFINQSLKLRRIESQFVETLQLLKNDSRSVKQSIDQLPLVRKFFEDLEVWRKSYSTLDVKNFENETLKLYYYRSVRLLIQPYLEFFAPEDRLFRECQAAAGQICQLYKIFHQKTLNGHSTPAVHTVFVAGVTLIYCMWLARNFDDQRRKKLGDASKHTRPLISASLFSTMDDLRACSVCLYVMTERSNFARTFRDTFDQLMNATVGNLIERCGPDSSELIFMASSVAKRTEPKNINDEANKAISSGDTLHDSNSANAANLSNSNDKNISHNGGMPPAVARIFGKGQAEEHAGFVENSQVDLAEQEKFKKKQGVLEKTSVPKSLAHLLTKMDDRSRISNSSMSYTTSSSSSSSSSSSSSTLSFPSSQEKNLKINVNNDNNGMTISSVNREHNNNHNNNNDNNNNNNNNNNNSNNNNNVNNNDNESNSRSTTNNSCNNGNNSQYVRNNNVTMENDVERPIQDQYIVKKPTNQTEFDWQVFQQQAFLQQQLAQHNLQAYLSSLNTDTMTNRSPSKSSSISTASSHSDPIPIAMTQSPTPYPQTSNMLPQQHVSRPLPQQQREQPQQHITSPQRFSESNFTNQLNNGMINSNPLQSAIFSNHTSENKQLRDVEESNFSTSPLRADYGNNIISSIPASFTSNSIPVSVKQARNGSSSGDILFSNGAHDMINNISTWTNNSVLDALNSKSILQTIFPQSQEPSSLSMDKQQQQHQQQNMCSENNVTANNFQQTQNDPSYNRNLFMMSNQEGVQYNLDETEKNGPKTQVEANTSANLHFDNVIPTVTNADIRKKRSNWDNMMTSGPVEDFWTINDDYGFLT

Sequence | PBM E-score
ACGTAGAC | -0.244
AATATCCG | 0.423
TCATCGGA | 0.408
GCTCCAGA | -0.103
GAATCGGA | 0.409
CATCCGCG | 0.197
ACTCGGAC | 0.383
GCGCCGAA | 0.302
CGGGGATA | 0.349
CTGTCCGA | 0.335
AAACTCCA | 0.176
CGCCTCCA | 0.0143
ACGCAAAG | -0.0959
AACGGTCT | -0.0855
CGAGAAAA | -0.0264
AGTCCGTC | 0.381
ACGATTTA | 0.0466
ATGCGGAG | 0.385
GGAACCAC | 0.0576
CCCTCCAA | -0.119
CTACACGC | -0.235
GATCCGGA | 0.439
TACTCATA | -0.285

Sequence | PBM E-score
ACGACAGA | -0.232
ACTCCGCG | 0.462
GTATCGCA | -0.0427
CCCGGAGC | 0.452
ACCGGAAC | 0.428
GGGCGGAA | 0.364
CGGAGGTA | 0.426
ATCCGTTC | 0.183
GTCGGGAA | 0.201
CCGATTAA | 0.333
AACTCGGA | 0.392
CATGAAGG | -0.145
CTCTCCAA | 0.0897
CCGGACCG | 0.426
AGACTCCT | -0.224
ATAAGTGA | -0.229
CCCCTCAG | -0.124
AGTCCGCG | 0.369
CGAGTTAC | -0.00574
AATCCGCA | 0.316
CCAACAAA | -0.142
CCGGAGTA | 0.485
CGGACCCG | 0.394

Sequence | PBM E-score
CACCCCGG | 0.314
ACATTCCG | 0.332
ACTTAAGG | -0.105
CGGGGGTA | 0.334
CCCGGTAG | 0.252
TAGGAGCA | -0.184
AGGAATAG | 0.102
AAGGCACA | -0.231
CATGCCGA | 0.217
ACATCCGT | 0.162
AGGAGTCA | -0.121
CCGGAAAA | 0.453
GGGGGTTA | -0.28
CGGTTGCC | 0.109
CCCGGAGG | 0.439
GGTCCGAA | 0.439
CTACGGCC | 0.123
CACCGAAG | 0.167
CAACTCCA | 0.0206
CTATCGGC | 0.239
CCCTCGGC | 0.207
ATTCGGCG | 0.286
CCCCTAAC | -0.141

Sequence | PBM E-score
ATGCCGAC | 0.318
GAGCGGAC | 0.321
CAGAGGAG | -0.243
TCTAAAGA | -0.115
CTGGTTGC | 0.123
CACGGACG | 0.22
ATCGGTGG | 0.13
GTCTCCAA | -0.111
TCATCGAA | -0.174
ACATGCTC | -0.0918
CGGAGACA | 0.39
CGATCGGC | 0.282
ACTCCAAA | -0.118
AGAGTTAC | -0.362
TAGTCCGA | 0.415
GTGCCGGA | 0.438
GGAGACTA | 0.0463
CATGGCCG | 0.224
CAACAGAG | -0.0308
AATCGGGA | 0.231

From the supplement of paper PMC3334620
